The text below walks through data of PubChem BioAssay (EPA / NIEHS).

Inconclusive results are not listed. Calls of active or inactive are those of the source. How the source made its calls, unless noted: active means hit-call score of the fitted dose curve at least 0.9, where 1 is the maximum; inactive means score below 0.9.

Assay [1] is described as follows: CCTE_Mundy_HCI_hNP1_Pro_ResponderAvgInten: CCTE's Proliferation Assay in human neuroprogenitor cells, Mundy Lab (AID 2284224; active means hit-call score of the fitted dose curve at least 0.9, where 1 is the maximum;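 further: human neural progenitor cells hNP1 derived from WA09 embryonic stem cells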). Put shortly:
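Human neuroprogenitors (hNP1, WA09 lineage) receive test chemical after 40 to 44 hours of attachment. A four-hour BrdU pulse begins twenty hours later, followed by fixation and high content imaging; signal is referenced to DMSO controls.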

A short description of assay [2]: Tanguay_ZF_120hpf_MUSC: Oregon State University Tanguay Lab 120 Hour Post-fertilization zebrafish Assay for Muscle Malformation (AID 2284401). Put shortly: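 Dechorionated Tropical 5D wild-type zebrafish embryos exposed statically from 6 to 120 hpf at 28C, one per well, in 0.64% DMSO. Muscle malformation scored present/absent by brightfield microscopy at 120 hpf, fitted against DMSO.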

The nature of assay [3]: UKN5_HCS_SBAD2_cell_viability: Viability Assessment in the University of Konstanz (UKN) Leist Lab Neurite Outgrowth Assay in human iPSC-derived immature Dorsal Root Ganglia Neurons (UKN5) (AID 2284056). Put shortly:
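iPSC-derived immature peripheral neurons (SBAD2) seeded on Matrigel with CHIR99021, SU5402 and DAPT, dosed 1 h later for 24 h. Viability from Hoechst H-33342 and calcein-AM live staining, high-content imaging; bidirectional fit versus DMSO.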

Assay [4] can be described thus: UKN5_HCS_SBAD2_neurite_outgrowth: University of Konstanz (UKN) Leist Lab Neurite Outgrowth Assay in human iPSC-derived immature Dorsal Root Ganglia Neurons (UKN5) (AID 2284070). Conditions: actives raise or lower the signal. An outline of the steps:
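SBAD2 iPSC-derived immature peripheral neurons on Matrigel, 100.000 cells/cm2, medium with CHIR99021 (1.5 uM), SU5402 (5 uM), DAPT (5 uM); compound added 1 h post-seeding for 24 h. Calcein-AM neurite area by high-content imaging; Hoechst H-33342 viability; bidirectional fit vs DMSO.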

Assay [5] in a line: UKN2_HCS_IMR90_neural_migration: University of Konstanz (UKN) Leist Lab Neural Crest Cell Migration Assay in human induced IMR90 Pluripotent Stem Cells (UKN2) (AID 2284204). Conditions: actives raise or lower the signal. Put shortly:
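iPSC-derived IMR90 neural crest cells on PLO/laminin/fibronectin were seeded around silicone stoppers; after stopper removal, migration in N2-S medium with EGF and FGF ran 24 h before 24 h chemical exposure. Calcein-AM/Hoechst high-content imaging; bidirectional fit versus DMSO.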

Assay [6] can be described thus: UKN4_HCS_LUHMES_neurite_outgrowth: University of Konstanz (UKN) Leist Lab Neurite Outgrowth Assay in human LUHMES cells (UKN4) (AID 2284206). The settings on record: actives raise or lower the signal. An outline of the steps: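 Human LUHMES neuronal precursors, differentiated 2 days then replated without cAMP and GDNF, exposed to compounds for 24 h. Neurite area imaged by high-content microscopy after calcein-AM live staining; Hoechst H-33342 for viability; bidirectional fit versus DMSO.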

The nature of assay [7]: UKN4_HCS_LUHMES_cell_viability: Viability Assessment in the University of Konstanz (UKN) Leist Lab Neurite Outgrowth Assay in human LUHMES cells (UKN4) (AID 2284232). An outline of the steps: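 LUHMES precursors differentiated 2 days, replated at 30000 cells/well without cAMP/GDNF, then compound-treated 24 h. Viability from Hoechst H-33342 and calcein-AM live staining (30 min) by high-content fluorescence imaging; bidirectional fit versus DMSO.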

A short description of assay [8]: UKN2_HCS_IMR90_cell_viability: Viability Assessment in the University of Konstanz (UKN) Leist Lab Neural Crest Cell Migration Assay in human induced IMR90 Pluripotent Stem Cells (UKN2) (AID 2284233).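 Further: viability of neural crest cells differentiated from IMR90 iPSC measured by calcein-AM fluorescence imaging; cells exposed to compound for 24 h after a 24 h migration phase.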 Put shortly:
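iPSC-derived (IMR90) neural crest cells seeded around silicone stoppers on PLO/laminin/fibronectin; after 24 h migration in N2-S with EGF/FGF, chemical added for 24 h. Calcein-AM/Hoechst stained 30 min, high-content imaged; bidirectional fit versus DMSO.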

Turning to `C[C@@]1(CO)[C@H](O)CC[C@@]2(C)[C@H]1CC[C@H]1C[C@@H]3C[C@@]12CC[C@]3(O)CO`, in assay [1], the compound was classed as inactive.

For the compound `O=C(O)C(F)(OC(F)(F)C(F)(OC(F)(F)C(F)(F)C(F)(F)F)C(F)(F)F)C(F)(F)F` (configuration not stated), the outcome in assay [2] was inactive.

For the compound `[CH3][Sn]([CH3])([CH3])[Cl]`, the AC50 is 18.8 µM (active) in assay [3]; 3.1 µM (active) in assay [4]; 7.88 µM (active) in assay [5]; 2.5 µM (active) in assay [6]; 4.02 µM (active) in assay [7]; 4.51 µM (active) in assay [8].

With `OCC(F)(F)C(F)(F)C(F)(F)C(F)(F)C(F)(F)C(F)(F)C(F)(F)C(F)(F)CO`, the result in assay [2] was inactive.

As for `C=C(C)C(=O)OCCC(F)(F)C(F)(F)C(F)(F)C(F)(F)C(F)(F)C(F)(F)F`, the result in assay [2] was inactive.

With `C=C(C)C(=O)OCC(F)(F)C(F)(F)C(F)(F)C(F)(F)C(F)(F)C(F)(F)C(F)(F)F`, in assay [2], the result was inactive.

`OCCCC(F)(F)C(F)(F)C(F)(F)C(F)(F)C(F)(F)C(F)(F)C(F)(F)F`: the result in assay [2] was inactive.

What is called AC50 is the concentration at which the activity in the assay is half-maximal.
